The record followed here is PubChem BioAssay.

The test system of assay [1] is PRMT1 (protein arginine N-methyltransferase 1). Description: PRMT1 binders on small-molecule microarrays, primary screen, biochemical, small-molecule microarray, 635 nm fluorescence (AID 1088).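 Further: binding of Prmt1 protein to compounds spotted on small-molecule microarray slides.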 The settings on record: small-molecule microarray binding, higher = more signal.
Assay [2] in a line: yeast growth modulation, basal conditions, primary screen, YJM789 clinical isolate, OD600, 24 h (AID 1089).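 Further: growth of clinical yeast isolate S. cerevisiae YJM 789 seeded 1000 cells per well; test concentration not given here.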 As to conditions: S. cerevisiae YJM789 growth, higher = more signal, called active from +8 up or from −8 down.
A short description of assay [3]: fission yeast growth modulation, primary screen, strain 972, OD600, 24 h, no modulator (AID 1090).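 Further: basal condition with compound alone and no growth modifier present; test concentration not given here.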 As to conditions: S. pombe 972 growth, higher = more signal, called active from +8 up or from −8 down.
Assay [4] in a line: S. cerevisiae growth modulation with rapamycin, primary screen, strain BY4716, OD600, 96 h (AID 1091). Further: test concentration not given here. The settings on record: higher = more signal, called active from +8 up or from −8 down.
Assay [5] addresses Torsin-1A-interacting protein 2 (Homo sapiens) (UniProt Q8NFQ8). The assay can be described thus: LULL1 binders on small-molecule microarray, primary screen, cell lysate, human LULL1 lysate, 635/667 nm fluorescence (AID 1092).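 Further: probe is lysate of COS7 cells overexpressing human LULL1; score merges per-feature 667 nm fluorescence with signal-to-noise.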 As to conditions: hLULL1 lysate binding, 635 nm fluorescence, higher = more signal.
A short description of assay [6]: E. coli growth modulation, two-sided OD650, primary screen, E. coli filamentation project, strain DRC41, 24 h (AID 1093).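 Further: MC1000 strain lacking acrAB efflux and sulA so SOS filamentation is blocked; test concentration not given here.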 The settings on record: OD650, 24 h, higher = more signal, called active from +8 up or from −8 down.
Assay [7] in a line: small-molecule microarray binders of probe aLefty2, primary screen, biochemical, biotinylated probe, 635/667 nm fluorescence (AID 1094).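 Further: score merges spot fluorescence near 667 nm with spot signal-to-noise ratio.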 The settings on record: higher = more signal.
The subject of assay [8] is Noggin (protein binding on small-molecule microarray). Description: Noggin binders on small-molecule microarray, primary screen, biochemical, 635/667 nm fluorescence (AID 1095).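 Further: score merges 667 nm feature fluorescence with signal to noise over triplicate slides.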 As to conditions: 635 nm fluorescence, higher = more signal.
Assay [9] addresses Neurogenic locus notch homolog protein 3 (Homo sapiens) (UniProt Q9UM47). Description: NOTCH3 binders on small-molecule microarray, primary screen, biochemical, 635/667 nm fluorescence (AID 1096). As to conditions: NOTCH3 binding, 635 nm fluorescence, higher = more signal.
A short description of assay [10]: small-molecule microarray binders of probe aEGFR, primary screen, biochemical, biotinylated probe, 635/667 nm fluorescence (AID 1097).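 Further: probe is a biotinylated anti-EGFR antibody binding compounds printed on slides; score combines fluorescence near 667 nm and signal to noise of each spot.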 The settings on record: higher = more signal.
The subject of assay [11] is Plasmodium falciparum Sir2 (PF13_0152, Sir2A). Description: pfSir2 binders on small-molecule microarrays, primary screen, biochemical, small-molecule microarray, 635 nm fluorescence (AID 1098).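 Further: score merges spot fluorescence intensity with its signal-to-noise ratio.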 The settings on record: small-molecule microarray binding, fluorescence 635 nm; higher = more signal.
Assay [12] in a line: small-molecule microarray binders of probe aDKK1, primary screen, biochemical, biotinylated probe, 635/667 nm fluorescence (AID 1099).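 Further: score merges 667nm spot fluorescence with signal to noise across triplicate slides; reference of the scale not given here.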 As to conditions: higher = more signal.
Assay [13] is described as follows: small-molecule microarray binders of probe aCHRDL2, primary screen, biochemical, biotinylated probe, 635/667 nm fluorescence (AID 1100). As to conditions: higher = more signal.
Assay [14] is described as follows: splicing luciferase reporter signal modulators, primary screen, spliceosome inhibition project, cell-based, HEK293, splice +/- reporter (AID 1101).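 Further: HEK293 cells carrying a splicing-competent luciferase reporter gene; test concentration not given here.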 As to conditions: luminescence, 24 h, higher = more signal, called active from +8 up or from −8 down. On the technique in general: Reporter assays use an easily measured gene product as a stand-in for the process of interest.

For assay [15], the target named is Fibroblast growth factor 10 (Homo sapiens) (UniProt O15520). The assay can be described thus: FGF10 binders on small-molecule microarrays, primary screen, biochemical, small-molecule microarray, 635 nm fluorescence (AID 1102). The settings on record: FGF10 binding, fluorescence 635 nm, higher = more signal.
Sequence of Fibroblast growth factor 10 (Homo sapiens) (O15520 whole entry, looked up): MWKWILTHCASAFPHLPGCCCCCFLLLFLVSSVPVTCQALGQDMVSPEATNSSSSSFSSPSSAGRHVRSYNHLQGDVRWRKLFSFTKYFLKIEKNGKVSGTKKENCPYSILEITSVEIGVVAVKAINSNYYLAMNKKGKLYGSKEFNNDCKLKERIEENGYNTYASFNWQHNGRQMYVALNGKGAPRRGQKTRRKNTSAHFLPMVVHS
Assay [16] deals with glycogen synthase kinase-3 (GSK3A per assay name; protocol says GSK3B). The assay can be described thus: GSK3 binders on small-molecule microarrays, primary screen, biochemical, small-molecule microarray, 635 nm fluorescence, GSK3A (AID 1103). Further: the record names both GSK3A and GSK3B. As to conditions: small-molecule microarray binding, fluorescence 635 nm; higher = more signal.
Assay [17] addresses Epidermal growth factor receptor (Homo sapiens) (UniProt P00533). The assay can be described thus: EGFR binders on small-molecule microarrays, primary screen, biochemical, small-molecule microarray, 635 nm fluorescence (AID 1104).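 Further: score merges 667 nm emission intensity with spot signal to noise over triplicate slides.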 The settings on record: EGFR binding, higher = more signal.
The target of assay [18] is Follistatin-related protein 3 (Homo sapiens) (UniProt O95633). Description: FSTL3 binders on small-molecule microarrays, primary screen, biochemical, small-molecule microarray, 635 nm fluorescence (AID 1105).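 Further: score merges emission near 667 nm and signal to noise per printed spot across three slides.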 The settings on record: FSTL3 binding, higher = more signal.
Sequence of Follistatin-related protein 3 (Homo sapiens) (O95633 whole entry, looked up): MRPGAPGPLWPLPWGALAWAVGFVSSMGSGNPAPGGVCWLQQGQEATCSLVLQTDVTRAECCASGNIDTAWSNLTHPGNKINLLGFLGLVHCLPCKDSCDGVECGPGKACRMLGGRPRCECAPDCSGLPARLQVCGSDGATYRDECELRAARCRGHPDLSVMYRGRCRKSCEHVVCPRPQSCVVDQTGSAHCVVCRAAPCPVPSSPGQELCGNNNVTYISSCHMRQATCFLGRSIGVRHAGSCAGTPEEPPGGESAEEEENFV
Assay [19] addresses Dickkopf-related protein 1 (Homo sapiens) (UniProt O94907). Description: DKK1 binders on small-molecule microarrays, primary screen, biochemical, small-molecule microarray, 635 nm fluorescence scan (AID 1106).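 Further: score merges emission near 667 nm with signal to noise over three replicate slides.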 The settings on record: DKK1 binding, higher = more signal.
Assay [20] concerns Inhibin beta A chain (activin A). The assay can be described thus: INHBA (activin A) binders on microarrays, primary screen, biochemical, small-molecule microarray, 635 nm fluorescence scan (AID 1107).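 Further: mouse activin A protein probed at 4.33 µg/mL on printed slides; score merges bound-protein fluorescence near 667 nm with spot signal-to-noise.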 As to conditions: small-molecule microarray binding, higher = more signal.

Active and inactive are the calls of the source.

Sequence of Neurogenic locus notch homolog protein 3 (Homo sapiens) (Q9UM47 whole entry, looked up): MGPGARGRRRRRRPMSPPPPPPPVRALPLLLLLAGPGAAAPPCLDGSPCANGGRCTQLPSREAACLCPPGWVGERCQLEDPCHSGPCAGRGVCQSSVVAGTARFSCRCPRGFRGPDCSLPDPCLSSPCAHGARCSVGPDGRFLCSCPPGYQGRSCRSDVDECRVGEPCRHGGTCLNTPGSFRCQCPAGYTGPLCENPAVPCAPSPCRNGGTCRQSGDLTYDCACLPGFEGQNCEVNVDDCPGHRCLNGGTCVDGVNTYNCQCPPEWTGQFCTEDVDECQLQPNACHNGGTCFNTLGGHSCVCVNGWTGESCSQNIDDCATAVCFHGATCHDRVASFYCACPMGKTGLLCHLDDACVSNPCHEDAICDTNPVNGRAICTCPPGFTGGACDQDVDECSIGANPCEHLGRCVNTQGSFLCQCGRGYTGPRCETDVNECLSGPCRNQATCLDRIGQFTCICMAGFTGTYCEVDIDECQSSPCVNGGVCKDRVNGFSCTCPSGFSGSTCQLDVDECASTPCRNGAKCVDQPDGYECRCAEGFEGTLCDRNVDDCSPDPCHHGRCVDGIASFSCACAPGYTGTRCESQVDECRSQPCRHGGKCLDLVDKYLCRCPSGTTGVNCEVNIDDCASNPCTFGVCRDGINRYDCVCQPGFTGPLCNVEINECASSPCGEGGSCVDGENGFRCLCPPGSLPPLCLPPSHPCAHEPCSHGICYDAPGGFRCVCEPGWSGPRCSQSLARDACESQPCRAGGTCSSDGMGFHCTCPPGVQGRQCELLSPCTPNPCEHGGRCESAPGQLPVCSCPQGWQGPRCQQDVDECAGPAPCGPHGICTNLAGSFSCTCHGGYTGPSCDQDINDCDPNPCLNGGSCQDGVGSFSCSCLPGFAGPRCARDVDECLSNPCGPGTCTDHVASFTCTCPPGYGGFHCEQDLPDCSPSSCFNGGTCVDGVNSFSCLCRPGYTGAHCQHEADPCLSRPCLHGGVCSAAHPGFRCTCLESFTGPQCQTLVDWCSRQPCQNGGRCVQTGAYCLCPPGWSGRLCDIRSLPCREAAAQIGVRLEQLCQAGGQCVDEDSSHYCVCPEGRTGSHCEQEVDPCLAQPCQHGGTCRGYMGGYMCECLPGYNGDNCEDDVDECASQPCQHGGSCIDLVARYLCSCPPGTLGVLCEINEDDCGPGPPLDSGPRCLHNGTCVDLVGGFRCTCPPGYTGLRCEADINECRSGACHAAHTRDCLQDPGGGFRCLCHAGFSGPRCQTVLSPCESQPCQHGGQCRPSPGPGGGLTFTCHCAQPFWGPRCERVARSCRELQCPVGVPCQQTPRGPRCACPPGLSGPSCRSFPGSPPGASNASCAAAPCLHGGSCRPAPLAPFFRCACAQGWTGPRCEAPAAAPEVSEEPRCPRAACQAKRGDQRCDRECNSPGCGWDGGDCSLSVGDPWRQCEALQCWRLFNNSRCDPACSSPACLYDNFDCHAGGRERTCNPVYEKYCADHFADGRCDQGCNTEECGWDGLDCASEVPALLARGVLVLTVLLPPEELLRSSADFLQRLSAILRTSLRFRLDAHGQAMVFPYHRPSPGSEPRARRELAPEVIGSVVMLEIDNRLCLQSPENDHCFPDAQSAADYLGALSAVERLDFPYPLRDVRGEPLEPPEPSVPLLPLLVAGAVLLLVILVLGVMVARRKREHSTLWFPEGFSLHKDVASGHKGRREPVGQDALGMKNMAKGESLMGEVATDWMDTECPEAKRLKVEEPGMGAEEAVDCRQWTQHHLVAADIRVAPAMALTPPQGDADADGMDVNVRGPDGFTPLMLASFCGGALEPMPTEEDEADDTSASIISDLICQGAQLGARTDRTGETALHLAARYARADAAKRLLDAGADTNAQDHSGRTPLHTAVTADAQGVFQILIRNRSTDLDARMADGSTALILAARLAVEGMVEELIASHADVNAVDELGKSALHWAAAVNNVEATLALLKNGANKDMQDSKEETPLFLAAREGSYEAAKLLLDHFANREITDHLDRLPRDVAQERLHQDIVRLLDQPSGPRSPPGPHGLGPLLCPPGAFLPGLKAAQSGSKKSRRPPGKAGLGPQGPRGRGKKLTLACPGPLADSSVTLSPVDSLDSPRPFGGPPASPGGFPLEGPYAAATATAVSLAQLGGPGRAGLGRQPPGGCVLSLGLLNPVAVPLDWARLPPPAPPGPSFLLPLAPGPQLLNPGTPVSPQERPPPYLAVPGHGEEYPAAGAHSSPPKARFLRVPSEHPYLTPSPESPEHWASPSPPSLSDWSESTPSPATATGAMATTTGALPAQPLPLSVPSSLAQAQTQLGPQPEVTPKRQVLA
Sequence of Torsin-1A-interacting protein 2 (Homo sapiens) (Q8NFQ8 whole entry, looked up): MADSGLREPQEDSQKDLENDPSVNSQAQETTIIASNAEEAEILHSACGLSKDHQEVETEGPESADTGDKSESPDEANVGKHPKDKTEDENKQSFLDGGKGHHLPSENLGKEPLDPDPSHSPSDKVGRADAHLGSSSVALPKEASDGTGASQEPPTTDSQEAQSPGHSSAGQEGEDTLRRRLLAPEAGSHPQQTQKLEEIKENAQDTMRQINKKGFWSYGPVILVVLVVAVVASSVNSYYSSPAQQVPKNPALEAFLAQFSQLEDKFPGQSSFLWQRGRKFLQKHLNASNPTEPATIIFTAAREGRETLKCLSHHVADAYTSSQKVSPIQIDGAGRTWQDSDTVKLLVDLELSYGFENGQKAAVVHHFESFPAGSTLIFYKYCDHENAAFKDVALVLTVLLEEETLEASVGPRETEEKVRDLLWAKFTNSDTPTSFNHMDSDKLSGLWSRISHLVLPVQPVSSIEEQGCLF
Sequence of Dickkopf-related protein 1 (Homo sapiens) (O94907 whole entry, looked up): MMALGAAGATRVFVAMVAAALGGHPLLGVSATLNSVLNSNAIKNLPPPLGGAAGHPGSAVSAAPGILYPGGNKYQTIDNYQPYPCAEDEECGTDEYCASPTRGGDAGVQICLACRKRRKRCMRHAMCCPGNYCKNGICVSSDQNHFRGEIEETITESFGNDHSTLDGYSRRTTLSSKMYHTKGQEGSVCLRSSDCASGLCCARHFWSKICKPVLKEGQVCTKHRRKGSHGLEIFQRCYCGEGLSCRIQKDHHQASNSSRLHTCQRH
Sequence of Epidermal growth factor receptor (Homo sapiens) (P00533 whole entry, looked up): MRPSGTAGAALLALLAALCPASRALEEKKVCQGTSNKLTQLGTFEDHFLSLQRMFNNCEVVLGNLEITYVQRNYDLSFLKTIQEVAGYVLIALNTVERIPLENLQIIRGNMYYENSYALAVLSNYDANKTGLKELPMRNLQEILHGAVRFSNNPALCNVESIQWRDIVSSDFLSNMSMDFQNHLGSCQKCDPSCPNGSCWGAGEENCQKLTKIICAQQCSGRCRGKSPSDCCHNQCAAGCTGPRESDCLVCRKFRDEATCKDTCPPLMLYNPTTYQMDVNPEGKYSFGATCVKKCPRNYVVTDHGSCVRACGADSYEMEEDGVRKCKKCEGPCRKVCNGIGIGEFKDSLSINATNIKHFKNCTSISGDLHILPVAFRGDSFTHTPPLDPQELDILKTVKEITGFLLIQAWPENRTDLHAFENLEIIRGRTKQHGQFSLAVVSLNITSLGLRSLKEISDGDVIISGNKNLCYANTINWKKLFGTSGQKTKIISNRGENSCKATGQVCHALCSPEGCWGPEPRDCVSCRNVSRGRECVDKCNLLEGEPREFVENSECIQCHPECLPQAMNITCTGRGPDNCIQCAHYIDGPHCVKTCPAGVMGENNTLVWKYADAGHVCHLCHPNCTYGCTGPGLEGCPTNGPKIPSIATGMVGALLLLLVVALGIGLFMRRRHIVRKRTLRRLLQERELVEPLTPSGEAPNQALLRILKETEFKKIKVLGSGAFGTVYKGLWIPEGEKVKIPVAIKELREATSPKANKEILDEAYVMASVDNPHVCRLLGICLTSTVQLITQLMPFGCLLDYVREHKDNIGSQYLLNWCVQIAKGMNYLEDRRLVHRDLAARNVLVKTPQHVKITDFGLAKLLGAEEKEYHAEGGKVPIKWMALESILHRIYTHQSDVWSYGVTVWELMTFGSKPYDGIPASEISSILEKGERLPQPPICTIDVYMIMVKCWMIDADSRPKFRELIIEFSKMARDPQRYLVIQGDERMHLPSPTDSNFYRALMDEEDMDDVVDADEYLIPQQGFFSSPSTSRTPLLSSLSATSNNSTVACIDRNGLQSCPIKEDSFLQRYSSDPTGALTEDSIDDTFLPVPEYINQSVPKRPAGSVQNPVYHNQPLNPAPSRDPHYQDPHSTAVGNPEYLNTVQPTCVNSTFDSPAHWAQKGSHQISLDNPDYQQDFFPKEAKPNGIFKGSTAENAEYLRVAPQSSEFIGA

Consider `CCCCC(=C=CC[C@@H](O)c1cccc(OCCO)c1)C[C@@H](O)COCc1ccccc1`, for which the composite z-score in [1] was 0.554; in assay [5] it was 0.866; in assay [7], -0.274; in assay [8], -0.0311; in assay [9], -0.184; in assay [10], -0.188. For the same molecule, the composite z-score in assay [11] is 0.377; in [12] it was -0.17; in assay [13], -0.325; in [15] it was 0.483; in assay [16], 0.0702; in [17], -1.35. The figures for the composite z-score in assay [18], in assay [19] and in assay [20] were -0.526, -0.274 and 0.211, respectively. In addition, the z-score was -0.59 (inactive) in assay [2]; -1.95 (inactive) in [3]; -0.601 (inactive) in [4]; 1.84 (inactive) in assay [6]; -1.21 (inactive) in [14].
In the case of `Cc1c(NC(=O)/C(C#N)=C/c2ccc(Cl)cc2)c(=O)n(-c2ccccc2)n1C`, the composite z-score in assay [1] was 0.505; in assay [5] it was 1.55; in assay [7], -0.0657; in assay [8], 0.532; in assay [9] it was 0.992; in [10], -0.153. The composite z-score is 0.878 in [11]; -0.115 in assay [12]; 0.1 in assay [13]; 0.938 in assay [15]; 0.0624 in assay [16]; 0.324 in [17]. Further, the results for the composite z-score in assay [18], in [19] and in [20] were 0.371, 0.101 and 0.311, respectively. Also, the z-score in [2] was -1.53 (inactive); in assay [3], -1.57 (inactive); in assay [4], -0.311 (inactive); in [6], -0.155 (inactive); in assay [14], -0.0648 (inactive).
For the molecule `CCCC=C(CCC)[C@@H](NS(=O)(=O)c1ccc(Cl)cc1)c1ccccc1`, the composite z-score in assay [1] was 0.61; in assay [5] it was 1.1; in assay [7] it was -0.0916; in assay [8], -0.135; in [9], -0.682; in assay [10] it was -0.125. Also, the composite z-score is 0.6 in [11]; 0.619 in assay [12]; 0.951 in assay [13]; -0.686 in [15]; -1.03 in assay [16]; -0.972 in assay [17]. Also, the results for the composite z-score in [18], in [19] and in [20] were -1.29, -0.979 and 0.351, respectively. Moreover, the z-score in assay [2] is 0.286 (inactive); in assay [3] it was 0.319 (inactive); in [4], 1.61 (inactive); in [6] it was -0.829 (inactive); in assay [14], -1.69 (inactive).
For `COC(=O)[C@@]1(Cc2ccc(F)cc2)[C@H]2c3cc(C(=O)N(C)C)n(CCO)c3C[C@H]2CN1C(=O)c1ccccc1`, the composite z-score in assay [1] was 0.0788; in [5], 2.89; in [7] it was 0.0423; in assay [8], -0.515; in assay [9], -0.562; in [10], -0.0271. Besides, the composite z-score was 1.56 in assay [11]; 0.453 in assay [12]; 0.361 in assay [13]; 0.721 in assay [15]; -0.532 in assay [16]; -0.537 in assay [17]. In addition, the composite z-score was -0.918 in [18], -0.764 in assay [19] and 0.495 in [20]. The z-score in assay [2] is -1.48 (inactive); in assay [3], 0.766 (inactive); in assay [4], -0.618 (inactive); in assay [6] it was -0.28 (inactive); in assay [14], -0.773 (inactive).
With `COCCOC(=O)N1C(=O)[C@@]2(c3cc(C#CCCO)ccc31)[C@H](c1ccccc1OCCO)N1[C@H](c3ccccc3)[C@H](c3ccccc3)OC(=O)[C@H]1[C@@H]2C(=O)N1CCc2cc(OC)c(OC)cc2C1`, the composite z-score in assay [1] is 1.54; in assay [5], 2.93; in assay [7] it was -0.0616; in assay [8], 1.26; in [9], 1.12; in assay [10], 0.0384. Also, the composite z-score in assay [11] was 1.12; in assay [12], 0.161; in assay [13], 0.395; in [15], 1.34; in assay [16], 1.28; in assay [17] it was 0.529. The composite z-score came out at 1.39 in assay [18], 0.421 in [19] and 0.504 in assay [20]. In addition, the z-score was 1.88 (inactive) in assay [2]; 0.763 (inactive) in [3]; 3 (inactive) in assay [4]; 1.26 (inactive) in assay [6]; -0.221 (inactive) in [14].
